Reference: PubChem BioAssay AID1662 (Broad Institute, 2009)
Among all 300,000 compounds or so, about 4,000 (1.3%) were called active. Many of the other results were omitted from the sample, so actives are more common in it than they were. A number with no mark means an inactive call.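 The calls were made as follows: active = mean replicate score, as percent of positive control median, at least 50; inconclusive = mean below 50 but one replicate at or above 50; inactive = mean and every replicate below 50.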

assay: kanamycin survival loss of SKKanGAS strain – BacTiter-Glo luminescence, streptokinase expression inhibitor project, primary screen (AID 1662);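 also: strain carries kanamycin resistance gene driven by streptokinase promoter and grows in 40 µg/ml kanamycin; loss of luminescence reflects streptokinase promoter inhibition or plain growth inhibition; 0% = median of DMSO wells and 100% = positive control at its reference dose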; conditions: S. pyogenes SKKanGAS, kanamycin growth, 6 h, at 7.5 µM, stronger effect = higher value

Point of comparison: CC1Cc2ccccc2N1S(=O)(=O)c1ccc(Cl)nc1 (stereo unspecified), inhibition -1.93%. Against it:
- COc1ccc(CCNC2=CC(=O)CC(C)(C)C2)cc1 — lower, -6.22%
- CC(C)(C)N1C(=O)[C@H]2[C@@H](c3ccc(Br)cc3)N3C(=O)N(c4cccc(Cl)c4)C(=O)[C@@]3(C)[C@H]2C1=O — higher, -0.18%
- Cc1cccc(-n2nc3c(c2NC(=O)c2cc4ccccc4o2)CS(=O)(=O)C3)c1 — higher, 1.09%
- CCOC(=O)c1cc(-c2ccc(F)cc2)n(CC(=O)NCc2ccccn2)c1C — higher, -1.39%
- COC(=O)c1ccc(Oc2nc(Nc3ccc(F)cc3)nc(N3CCCC3)n2)cc1 — higher, 18.8%
- Clc1nc(NC2CCCC2)nc(N2CCOCC2)n1 — higher, 3.5%
- O=c1cc(C(F)(F)F)[nH]c(=O)n1C1CCCCC1 — higher, 11.3%
- O=C(c1cccc(F)c1)N1CCN(c2ccc([N+](=O)[O-])c3cccnc23)CC1 — lower, -4.2%
- Cc1nnc(SCC(=O)Nn2cnnc2)s1 — higher, 4.69%
- Cc1cccc(CSc2nnc(NC(=O)CSc3nnc(C)s3)s2)c1 — higher, 7.83%
- Cc1nnc(SCC(=O)NC2CCCC2)s1 — higher, -0.971%
- COc1ccc(NC(=O)CCCC(=O)c2ccccc2)cc1 — higher, 1.96%
- CCOc1ccccc1/C=N/Nc1nc2ccccc2o1 — higher, 2.09%
- COc1cc(N/C=C2\CC(=O)NC(C)=C2C#N)cc(OC)c1OC — higher, -0.282%
- O=C(Nc1ccc(F)cc1)c1ccc(S(=O)(=O)NCc2cccnc2)cc1 — higher, -0.655%
- Cc1cc(C(F)(F)F)nn1-c1nc(-c2ccco2)cc(C(F)(F)F)n1 — higher, 7.56%
- FC(F)(F)c1cc(-c2cccs2)nc(NCc2ccco2)n1 — lower, -2.9%
- O=[N+]([O-])c1ccc(S(=O)(=O)Nc2cccc(-c3ccc(N4CCCC4)nn3)c2)cc1 — higher, 0.0506%
- O=S(=O)(Nc1ccc(-c2ccc(N3CCOCC3)nn2)cc1)c1cc(Cl)ccc1Cl — higher, 18.8%
- CC1CN(S(=O)(=O)c2cccc(C(F)(F)F)c2)CN1C(=O)N1CCOCC1 (stereo unspecified) — higher, 0.316%
- CN(C)CCNC(=O)c1[nH]nc2c1CCc1ccccc1-2 — lower, -5.17%
- COc1cc2cc(C(=O)N/N=C/c3cccc(OC)c3OC)[nH]c2cc1OC — higher, 2.92%
- COc1ccccc1C1C(C(N)=O)=C(C)Nc2nc(CCCO)nn21 (stereo unspecified) — lower, -3.27%
- CCOc1ccc(CN(C)C(=O)c2ccc(=O)[nH]c2)cc1 — higher, 1.34%
- CCOC(=O)C1=C(CCc2ccccc2)NC(=O)NC1c1ccc2ccccc2c1 (stereo unspecified) — higher, 19.2%
- CC(C)Cn1c(CCC(=O)O)ccc1-c1cccs1 — lower, -8.87%
- CCCCCn1c(SCCC(C)C)nc2c1c(=O)[nH]c(=O)n2C — higher, 26.4%
- C=CCSc1nc2c(c(=O)[nH]c(=O)n2C)n1Cc1ccccc1 — lower, -11.2%
- N=c1ccn(CC(=O)NC(N)=O)c2ccccc12 — lower, -5.02%
- Cc1cc(-c2ccc(C)c(S(=O)(=O)NC(C)Cc3ccco3)c2)on1 (stereo unspecified) — higher, 2.44%
- COc1ccc(C(CNC(=O)c2ccc(S(=O)(=O)Nc3ccccc3C)cc2)N2CCOCC2)cc1 (stereo unspecified) — lower, -13.5%
- COc1ccc(C(CNC(=O)c2cccc(NS(=O)(=O)c3ccc(C)c(F)c3)c2)N2CCCC2)cc1 (stereo unspecified) — lower, -16%
- C=Cc1ccc(C(=O)N2CCCC(CCC(=O)N3CCN(c4ccccn4)CC3)C2)cc1 (stereo unspecified) — higher, 4.83%
- CC(C)C(=O)Nc1nnc(SCC(=O)N2C(C)CCCC2C)s1 (stereo unspecified) — higher, -1.25%
- COc1cc(NS(=O)(=O)c2ccc(N=Cc3c(C)[nH]n(-c4ccccc4)c3=O)cc2)nc(OC)n1 — higher, 7.41%
- Cc1ccc(-n2[nH]c(C)c(/C=N/N3C(=O)c4cccc5cccc(c45)C3=O)c2=O)cc1 — higher, 8.48%
- CCOc1[nH]n(-c2ccc(Cl)cc2)c(=O)c1C=Nc1ccc(O)cc1 — higher, 2.84%
- Cc1[nH]n(-c2cccc(Cl)c2)c(=O)c1-c1ccc(Cl)cc1 — higher, 39.1%
- CCOC(=O)C1CCN(C(=O)COC(=O)C2CCN(S(=O)(=O)c3ccc4c(c3)OCCO4)CC2)CC1 — higher, 19.6%
- CCc1nnc(NC(=O)C2CC(=O)N(c3ccc4c(c3)OCCO4)C2)s1 (stereo unspecified) — lower, -3.71%
- CC(OC(=O)c1ccc2noc(-c3ccccc3)c2c1)C(N)=O (stereo unspecified) — higher, 6.64%
- Clc1c(OCCCn2ccnc2)ccc2ccccc12 — higher, 5.1%
- Cc1ccc(CNC(=O)CCN2C(=O)[C@@H]3Cc4ccccc4CN3C2=O)cc1 — higher, 4.22%
- CC1(c2ccccc2)NC(=O)N(CC(=O)Nc2cc(Cl)ccc2N2CCOCC2)C1=O (stereo unspecified) — lower, -3.7%
- Cc1ccccc1NC(=O)CSc1nc2ccc(Nc3nc(N4CCOCC4)nc(N4CCOCC4)n3)cc2s1 — higher, 15.9%
- Cc1ccc(SCc2c(C(=O)N/N=C/c3cccnc3)nnn2-c2nonc2N)cc1 — higher, 3.15%
- Nc1nonc1-n1nnc(C(=O)N/N=C/c2ccccc2O)c1CN1CCCC1 — lower, -2.71%
- O=C(O)c1cccnc1Sc1ncnc2sc3c(c12)CCC3 — higher, -1.33%
- COc1ccccc1CCC(=O)NNC(=O)c1ccncc1 — lower, -5.32%
- O=C(NC(=S)Nc1ccc(NC(=O)c2cccs2)cc1)c1ccc([N+](=O)[O-])cc1 — higher, 6.3%
- CC(=O)Nc1ccc(NC(=S)NC(=O)c2ccc([N+](=O)[O-])c(C)c2)cc1 — higher, -0.0689%
- CC(C)=N/N=C1/NC(=O)C(Cc2ccccc2)S1 (stereo unspecified) — higher, 0.633%
- NC1=NC(=O)C(Cc2cccc(Cl)c2Cl)S1 (stereo unspecified) — lower, -7.45%
- COc1ccc(C(CNC(=O)c2cc3c(s2)CCCC3)N2CCOCC2)cc1 (stereo unspecified) — lower, -4.29%
- O=C(Nc1cccc(Cl)c1)c1cncn1-c1ccc(F)cc1 — higher, -0.257%
- O=C(NNC(=S)NCc1ccco1)C(c1ccccc1)c1ccccc1 — higher, 12.9%
- CC(C)C(=O)Nc1cccc(NC(=S)NC(=O)C(c2ccccc2)c2ccccc2)c1 — higher, 22.1%
- CC(=O)N/C(=N/c1nc(C)cc(C)n1)Nc1ccc(F)cc1F — lower, -6.21%
- Cc1ccc(OCc2nnc(SC3CCc4ccccc4C3=O)n2C)cc1 (stereo unspecified) — higher, 1.05%
- CN(CCc1ccccn1)C(=O)c1ccc(OC2CCN(Cc3ccccn3)CC2)cc1 — higher, 15.2%
- Nc1cccc2c1C(=O)N(Cc1nnc(-c3ccccc3Br)o1)C2=O — lower, -13.7%
- COc1ccc(OCC(=O)NCCS(=O)(=O)N2CCN(c3ccc(F)cc3)CC2)cc1 — lower, -2.54%
- CCOc1cc(N2CCOCC2)c(OCC)cc1NC(=O)c1cc(C)nc2ccccc12 — higher, 6.5%
- CCOc1cc(N2CCOCC2)c(OCC)cc1NC(=O)c1ccc(C)s1 — lower, -3.59%
- CCOCCCNC(=O)C(NC(=O)c1ccc(=O)[nH]c1)c1ccc(Cl)cc1 (stereo unspecified) — lower, -3.58%
- COc1ccc(OC)c(S(=O)(=O)Nc2cccc(-c3ccc4nncn4n3)c2)c1 — lower, -5.29%
- O=C(Nc1ccc(Cl)cn1)Nc1cccs1 — lower, -3.53%
- Cc1ccc(Nc2nc(-c3ccc(O)cc3O)cs2)nc1 — higher, 20.8%
- O=C(CSc1ccc(-c2ccccn2)nn1)Nc1ccccc1 — lower, -3.36%
- O=c1c(-c2ccccc2)coc2cc(O)ccc12 — higher, 0.922%
- CC(C)CN(Cc1c(O)ccc2c(=O)c(-c3ccccc3)coc12)CC(C)C — higher, 0.595%

In the case of COc1nc(NC2CCCCC2)nc(N2CCCCCC2)n1, the inhibition was 75.9% (active).
In the case of Cc1cc(C)cc(C(=O)NC2C(=O)N3C(C(=O)O)=C(CSc4nnc(C)s4)CSC23)c1 (stereo unspecified), the inhibition was 96.4% (active).
In the case of Cc1nnc(SCC2=C(C(=O)O)N3C(=O)C(NC(=O)Cn4nc(C)c(Cl)c4C)C3SC2)s1 (stereo unspecified), the inhibition was 88.3% (active).
In the case of FC(F)(F)c1cc(-c2ccco2)nc(NCc2ccc(Cl)cc2)n1, the inhibition was 65.4% (active).
For O=S(=O)(Nc1cccc(-c2ccc(N3CCOCC3)nn2)c1)c1ccc(Cl)c(Cl)c1, the inhibition was 53.5% (active).
In the case of COc1cccc(/C=N/NC(=O)c2[nH]nc3c2CCc2ccccc2-3)c1O, the inhibition was 79% (active).
For CCCCCCn1c(SCC(=O)c2ccccc2)nc2c1c(=O)[nH]c(=O)n2C, the inhibition was 73.3% (active).
In the case of CCC(=C/c1sc2ccc3ccccc3c2[n+]1C)/C=C1\Sc2ccc3ccccc3c2N1C, the inhibition was 69.5% (active).
In the case of COc1ccc(C(CNC(=O)c2cccc(S(=O)(=O)Nc3ccccc3Cl)c2)N2CCOCC2)cc1 (stereo unspecified), the inhibition was 67.6% (active).
In the case of Cc1[nH]n(-c2ccc(Cl)cc2)c(=O)c1/C=N/n1c(C)nc2ccccc2c1=O, the inhibition was 69.1% (active).
With Cc1[nH]n(-c2cccc(Cl)c2)c(=O)c1/C=N/n1c(C)nc2ccccc2c1=O the inhibition was 79.2% (active).
For O=C(CSc1nc(Nc2ccccc2)nc(N2CCOCC2)n1)Nc1cc(Cl)ccc1O, the inhibition was 78.3% (active).
In the case of Nc1nonc1-n1nnc(C(=O)N/N=C/c2cc(Br)ccc2O)c1CSC1=NCCS1, the inhibition was 107% (active).
With CC(=O)NC(=S)Nc1ccc(NC(=S)NC(=O)c2ccc([N+](=O)[O-])cc2)cc1 the inhibition was 60.3% (active).
For O=C1NC(=Nc2ccc(Cl)cc2)SC1Cc1cccc(Cl)c1Cl (stereo unspecified), the inhibition was 61.1% (active).
For CCCCC(=O)NNC(=S)NC(=O)C(c1ccccc1)c1ccccc1, the inhibition was 85.9% (active).
With CCOc1cc(N2CCOCC2)c(OCC)cc1NC(=O)C1=NN(c2cccc(C)c2)C(=O)CC1 the inhibition was 54% (active).
For Clc1ccc(Nc2nc(-c3cccs3)cs2)nc1, the inhibition was 64.4% (active).
In the case of CC(C)=CCc1c(O)c(CC=C(C)C)c2occ(-c3ccc(O)cc3)c(=O)c2c1O, the inhibition was 105% (active).
